{"source": "PubChem BioAssay (NCI)", "note": "This is part of a sample that, as a whole, favours compounds with a hit. Of some 83,000 tested, about 20% had one in any assay.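 Each cell line was grown in a 96-well plate and treated with one concentration of compound for 48 hours. Values below 10 were considered active.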 Unmarked numbers belong to inactive results. Activity calls are given as the source filed them.", "data": [{"tested_on": "SK-MEL-5 melanoma", "test": "NCI-60 one-dose screen, 48 h (100 = growth as untreated, 0 = no growth, -100 = all killed)", "conditions": "10 µM unless noted", "method": "Growth inhibition of the SK-MEL-5 human tumor cell line is measured as a screen for anti-cancer activity. Cells are grown in 96 well plates and exposed to the test compound for 48 hours. Compounds are tested at a single concentration, which is 10^-5 M for most compounds. The reported endpoint is percent growth (GI% or GIPRCNT), where numbers from 0 - 100% represent growth inhibition, and numbers from -100% - 0 represent cell death. For example, a value of 40 represents 60% growth inhibition. A value of 0 means no net growth occurred over the course of the experiment. A value of -40 indicates 40% of cells at the beginning of the experiment died by the end of the experiment. A value of -100 means all cells are dead at the end of the experiment.\nNCI-60 Human Tumor Cell Lines Screen was performed using the standard one-dose NCI protocol, which is described in more detail at https://dtp.cancer.gov/discovery_development/nci-60/default.htm.\nCompounds with GIPRCNT values below 10 were considered active. Activity score was based on GIPRCNT using the following formula: […]\nScore is 0 for GIPRCNT values of 100 or above, 50 for GIPRCNT values of 0, and 100 for GIPRCNT values of -100.", "values": [{"compound": "CCC(c1ccccc1)c1noc(CCN(CC)CC)n1", "note": "(stereo not given)", "growth": "102%"}, {"compound": "Cc1cc2cn3c4cccnc4[nH]c(=O)c3c2cc1C", "growth": "44.4%"}, {"compound": "COc1cc2c(cc1OC)C1CCN3C(=O)CCC3N1CC2", "note": "(stereo not given)", "growth": "113%"}, {"compound": "COc1ccc(Cn2c(NCCCN(C)C)nc(=O)n(Cc3ccc(F)cc3)c2=O)cc1", "growth": "97.8%"}, {"compound": "CCCCC1Nc2nc(SC)n(C)c(=O)c2CN(Cc2ccccc2)C1=O", "note": "(stereo not given)", "growth": "96.4%"}, {"compound": "O=C(Cc1ccccn1)C(F)(F)C(F)(F)C(F)(F)F", "growth": "110%"}, {"compound": "C/C(=N/N=C(N)N)c1ccc(Cl)cc1", "growth": "94.1%"}, {"compound": "CCN(CC)CCCCNc1c2ccccc2[n+](C)c2c1[nH]c1ccccc12", "growth": "-69.9% (active)"}, {"compound": "CN(CC(=O)Nc1nc2ccccc2[nH]1)S(=O)(=O)c1ccc(Cl)cc1", "growth": "84.1%"}, {"compound": "Cc1c(NCc2nnc3n(Cc4ccccc4)c(=O)c4c5c(sc4n23)CCCC5)c(=O)n(-c2ccccc2)n1C", "growth": "81%"}, {"compound": "O=C(Nc1cccc([N+](=O)[O-])c1)c1cccc(C(=O)Nc2cccc([N+](=O)[O-])c2)c1", "growth": "94%"}, {"compound": "Cc1cc(C)c(OC(=O)CSc2nc3ccccc3c(=O)n2CCc2ccccc2)cc1C", "growth": "108%"}, {"compound": "C=C(C)[C@H]1CC/C(C)=C/CC[C@]2(C)O[C@H]2CC/C(COC(C)=O)=C\\C1=O", "growth": "109%"}, {"compound": "O=C(CCc1nnc(Cn2cncn2)o1)c1nc2ccccc2[nH]1", "growth": "105%"}, {"compound": "COc1ccc2c(c1)C(=O)c1c-2c(=O)n(CCCCCCC(=O)NO)c2ccccc12", "growth": "-85.7% (active)"}, {"compound": "N#CCNc1ccccc1N", "growth": "96%"}, {"compound": "O=C(/C(=C/c1cccc([N+](=O)[O-])c1)c1ccccc1)c1ccccc1", "growth": "41.5%"}, {"compound": "CCn1c2ccccc2c2ccc(C(C)=O)cc21", "growth": "94.4%"}, {"compound": "O=C1Cc2cc(CCn3cncn3)c(Cl)cc2N1", "growth": "40.1%"}, {"compound": "Oc1ccccc1C=Nc1ccccc1N=Cc1ccccc1O.[Cu+2]", "growth": "24.1%"}, {"compound": "CN1C(=O)/C(=C/c2nc(-c3cccc(F)c3)n3ccccc23)c2ccccc21", "growth": "64%"}, {"compound": "COc1ccc(-c2c(-c3cc(OC)c(OC)c(OC)c3)noc2N)cc1", "growth": "-60.7% (active)"}, {"compound": "COc1ccc2c(c1)C(=O)/C(=C/c1ccc([N+](=O)[O-])s1)O2", "growth": "-13.5% (active)"}, {"compound": "CCSc1nnc2n(Cc3ccccc3)c(=O)c3c(C)c(C(N)=O)sc3n12", "growth": "95.8%"}, {"compound": "O=Cc1c[nH]c2ccc(NC(=O)OCc3ccccc3)cc12", "growth": "99.1%"}, {"compound": "Nc1nc(SCC2(CCl)COC2)c2[nH]cnc2n1", "growth": "107%"}, {"compound": "Nc1cc(Cl)c(S(N)(=O)=O)cc1S(N)(=O)=O", "growth": "102%"}, {"compound": "COc1ccc(C2CC(c3ccc(OC)c(OC)c3)=NN2C(=O)c2cc(OC)c(OC)c(OC)c2)cc1", "note": "(stereo not given)", "growth": "5.8% (active)"}, {"compound": "Cc1cc(C(=O)O)c(C)cc1C(=O)O", "growth": "99.9%"}, {"compound": "CC(c1cc(Cl)ccc1O)c1cc(Cl)ccc1O", "growth": "7.93% (active)"}, {"compound": "Nc1ccc2c3c(cccc13)-c1ccccc1-2", "growth": "98.4%"}, {"compound": "COc1cc(C2C=C(c3ccc(C)cc3)Nc3nc(SC)[nH]c(=O)c32)ccc1Oc1ccnc2cc(Cl)ccc12", "note": "(stereo not given)", "growth": "63.1%"}, {"compound": "CCOC(=O)c1ccccc1OC(=O)NNc1ccccc1", "growth": "57.2%"}, {"compound": "NNC(=O)C1CC2c3ccccc3C1c1ccccc12", "note": "(stereo not given)", "growth": "110%"}, {"compound": "C=C1c2c(C)nn(-c3ccc(C#CCOC4OC(CO)C(O)C(O)C4O)cc3)c2N(C)C23C[C@H]1C1(C)c4c(C)nn(-c5ccc(C#CCOC6OC(CO)C(O)C(O)C6O)cc5)c4N(C)C(C)(C[C@H]12)C3", "note": "(stereo not given in full)", "growth": "-74.7% (active)"}, {"compound": "CCCCCCCCCCCCNc1ncnc2[nH]ncc12", "growth": "36.1%"}, {"compound": "C[C@]12CC[C@@H]3c4ccc(O)cc4CC[C@H]3[C@@H]1CC[C@@H]2NS(=O)(=O)c1cccc(Br)c1", "growth": "61.3%"}, {"compound": "COc1c(O)cc2oc3cc(O)c(CC=C(C)C)c(O)c3c(=O)c2c1C/C=C(\\C)CCC=C(C)C", "growth": "86.6%"}, {"compound": "COc1ccc(/C=C2\\NC(=S)NC2=O)cc1", "growth": "107%"}, {"compound": "Cc1ccc([N+](=O)[O-])cc1NC(=O)Nc1cccc(F)c1", "growth": "60.5%"}]}]}
